In the library only some 3.5% were active in any assay of this set; here they are far more common.
GDH-TPI counter: GDH-TPI coupling enzyme inhibitors, primary screen, artefact control for M. tuberculosis FBA inhibitor project, biochemical, absorbance, full deck | GDH-TPI coupled enzyme counterscreen, NADH absorbance | inhibition, % at 4.8 µM | 1.2% of 360,000 active | AID 588335, 2011; in the data active = inhibition above about 30%
Mtb FBA inh: Mtb FBA enzyme inhibitors, primary screen, biochemical, fluorescence, strain H37Rv; Fructose-bisphosphate aldolase (Mycobacterium tuberculosis (strain ATCC 25618 / H37Rv)), …; purified M. tuberculosis FBA, fluorescence read-out; inhibition, % at 1 µM; 2.3% of 360,000 active; AID 588726, 2011; in the data active = inhibition above about 27%
Target sequence (P9WQA3 whole entry, looked up): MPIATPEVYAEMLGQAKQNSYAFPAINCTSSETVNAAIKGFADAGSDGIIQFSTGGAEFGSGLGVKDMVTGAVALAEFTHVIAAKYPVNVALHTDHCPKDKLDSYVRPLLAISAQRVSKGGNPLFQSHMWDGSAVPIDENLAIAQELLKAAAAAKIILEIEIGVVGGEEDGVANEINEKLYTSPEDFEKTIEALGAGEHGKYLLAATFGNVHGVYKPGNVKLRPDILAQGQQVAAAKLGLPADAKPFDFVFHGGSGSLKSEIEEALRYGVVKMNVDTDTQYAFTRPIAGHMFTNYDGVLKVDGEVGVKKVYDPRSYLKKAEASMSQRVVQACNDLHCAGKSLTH
Mtb UGM inh: M. tuberculosis UGM enzyme inhibitors, primary screen, biochemical, fluorescence polarization, single point; purified UGM, fluorescence polarization probe displacement; AID 504406, 2011; inhibition, % at 10 µM; 0.06% of 320,000 active; UDP-galactopyranose mutase (Mycobacterium tuberculosis (strain ATCC 25618 / H37Rv)), …; in the data active = inhibition above about 10%, passing the limit was not always enough
Rv3671c protease: Rv3671c serine protease inhibitors, primary screen, biochemical, fluorescence polarization, M. tuberculosis H37Rv; P9WHR9; inhibition, % at 5.96 µM; 0.048% of 320,000 active; in the data active = inhibition above about 38%;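 note: extracellular domain of Rv3671c used as enzyme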
Of the large screens only hits and unclear results are named; the others gave an inactive call.

O=C(c1ccc([N+](=O)[O-])s1)N1CCN(c2ccc(C(F)(F)F)cn2)CC1	none
O=C(NC(C(=O)N/N=C/c1ccccn1)c1n[nH]c(=O)c2ccccc12)c1ccccc1 (centres undefined)	none
COc1ccc(/C=N/NC(=O)c2cccc3ccccc23)c(OC)c1OC	none
Nc1cc2c(cc1N)-c1ccccc1C2	none (no result: Mtb UGM inh, Rv3671c protease)
FC(F)(F)c1ccc(-c2noc(CN3CCCN(C4CCCCC4)CC3)n2)cc1	none
Clc1ccc(-c2ccc(C=Nc3ccc(N4CCOCC4)cc3)o2)cc1	GDH-TPI counter 31.8
Cc1cc(=O)[nH]c(N/N=C/c2cc(C)n(-c3ccccc3)c2C)n1	GDH-TPI counter 42.6
Cc1cccc(NC(=S)N/N=C/c2cccc(O)c2)c1C	none
CSc1cccc(NC(=O)c2nnn(CC(=O)Nc3cc(C)cc(C)c3)c2N)c1	none
CNC(=S)N/N=C/c1ccc(C(C)C)cc1	none
N#Cc1nc(-c2cccc3ccccc23)oc1NCC1CCCO1 (centres undefined)	Mtb FBA inh active
COC(=O)c1ccc(CSc2ncnc3c2sc2nc(N4CCOCC4)c4c(c23)CCCC4)o1	GDH-TPI counter 32
CC(=O)Nc1ccc(N=Nc2ccccc2)cc1[N+](=O)[O-]	GDH-TPI counter 31 (no result: Mtb UGM inh, Rv3671c protease)
COc1ccc(CCC(=O)Nc2ccc(S(=O)(=O)Nc3nccc(C)n3)cc2)cc1	none
CCn1c(=O)c(=O)[nH]c2cc(C(=O)NC3CC3)ccc21	none
CCCCN1C[C@H](COC(=O)CCC)Oc2cccc(F)c2S1(=O)=O	none (no result: Mtb UGM inh, Rv3671c protease)
CCCCN(CCO)c1ncnc2sc(-c3ccccc3)cc12	GDH-TPI counter 31
CC(=O)OCC1OC(n2ccc3ccccc32)C(OC(C)=O)C(OC(C)=O)C1OC(C)=O (centres undefined)	none
O=C(N/N=C/c1c(O)n(CCC2=CCCCC2)c(=O)[nH]c1=O)c1ccccc1	GDH-TPI counter 34
CCOc1ccc(/C=C/c2nc(C#N)c(NCCCN(C)C)o2)cc1	GDH-TPI counter 35.7
Cc1nc2c(C)cccn2c(=O)c1NC(=O)c1ccc(Br)o1	GDH-TPI counter 33
CCc1cc(=O)[nH]c(SCC(=O)Nc2ccc3c(c2)OCCO3)n1	none (no result: Mtb UGM inh)
C=CCn1c(=O)/c(=C/c2ccc(Cl)cc2)s/c1=C(\C#N)c1nnc2n1CCCCC2	GDH-TPI counter 33 (no result: Mtb UGM inh, Rv3671c protease)
Nc1cc(-c2ccccc2)n2c(n1)nc1ccccc12	none
CCc1cc2c(COC(=O)c3cccc(S(C)(=O)=O)c3)cc(=O)oc2cc1O	none
Cc1nc2ccccn2c1C(=O)N/N=C/c1cc(C)n(-c2ccc(Cl)cc2)c1C	GDH-TPI counter 36
CN=CC1=C(O)c2ccccc2C1=O	GDH-TPI counter 35
O=C(NCCc1cccc(Cl)c1)c1ccc(OC2CCN(Cc3ccccn3)CC2)cc1	none (no result: Mtb UGM inh, Rv3671c protease)
COc1ccc2c(c1)CCc1cc(C(=O)O)sc1-2	Mtb FBA inh active
Cc1cc(S(=O)(=O)ON2C(=O)c3ccccc3C2=O)ccc1F	Mtb FBA inh 37.0
O=C(CCNC(=O)c1ccc([N+](=O)[O-])cc1)Oc1ccc(F)c(F)c1	none
Cn1c(/C=C/c2ccc(Br)cc2)c([N+](=O)[O-])c(=O)n(C)c1=O	none
COc1ccc(Cl)cc1-c1cc(C(=O)NCc2cccs2)[nH]n1	none (no result: Mtb UGM inh, Rv3671c protease)
CCOc1ccc(S(=O)(=O)N2CCC(C(=O)Nc3ccc(C)c(S(=O)(=O)N4CCOCC4)c3)CC2)cc1	none (no result: Mtb UGM inh, Rv3671c protease)
COc1ccc(P2(=O)Nc3ccccc3N2)cc1	none
CC(=O)Nc1cccc(-c2nc3ccc(NC(C)=O)cc3s2)c1	Mtb FBA inh active
CCn1c(=O)c2sccc2n(CC(=O)NCCC2=CCCCC2)c1=O	none
CC(C)(C)c1ccc(/C=N/NC(=S)Nc2cccnc2)cc1	none (no result: GDH-TPI counter, Mtb FBA inh)
O=C(NC1CCCC1)c1cc2c(=O)n3ccccc3nc2s1	Mtb FBA inh 178
CC1=C(C(=O)N(C(C)C)C(C)C)CC(CC(=O)NCc2cccs2)C(=O)N1Cc1ccccc1 (centres undefined)	none (no result: Mtb UGM inh, Rv3671c protease)
CN1CCN(c2ccccc2NC(=O)c2sc3ccccc3c2Cl)CC1	none
COc1cccc(Oc2c(C)oc3c(CN4CCCCC4)c(O)ccc3c2=O)c1	Mtb FBA inh 179.2
COc1cc(/C=C(\CC(=O)O)c2nc3ccccc3s2)cc(OC)c1O	GDH-TPI counter 39
Cc1ccccc1OCC(=O)N/N=C/c1sc(=O)n(Cc2cccc(C(=O)O)c2)c1Cl	none
CCOC(=O)Cc1csc(NC(=O)/C=C/c2ccc(Cl)cc2)n1	none
COc1ccc2cc3cc(C(=O)NCCN4CCc5ccccc5C4)oc3nc2c1	GDH-TPI counter 38, Mtb FBA inh 188
O=C(NCCCN1CCOCC1)c1sc2cc([N+](=O)[O-])ccc2c1Cl	Mtb FBA inh 54
COc1cc(/C=C/C(=O)c2c(O)cc(C)oc2=O)cc(OC)c1O	GDH-TPI counter 34
CCc1cc(=O)oc2cc(OC(C)C(=O)NCC(O)c3ccccc3)c(Cl)cc12 (centres undefined)	none
CCCCC(=O)Nc1ccc(C(=O)NNC(=S)NC(=O)c2ccco2)cc1	GDH-TPI counter 44
CCc1nnc(NC(=O)c2ccc(NS(=O)(=O)c3ccccc3)cc2)s1	GDH-TPI counter 34
CCOC(=O)c1sc2nc(N3CCCC3)c3c(c2c1N)CC(C)(C)OC3	none
CN1CC(C(=O)O)Cc2c1ccc1ccccc21 (centres undefined)	Mtb FBA inh 102.3
CCOC(=O)Cc1csc(NC(=O)/C=C/c2ccco2)n1	GDH-TPI counter 75
CCS(=O)(=O)c1ccc(O)c(NC(=O)/C=C/c2ccc(Cl)cc2)c1	GDH-TPI counter 33.8
CCOC(=O)C1=C(COC(=O)Cc2ccccc2[N+](=O)[O-])NC(=O)NC1C (centres undefined)	none (no result: Mtb UGM inh, Rv3671c protease)
COC(=O)c1ccc(-c2ncc[nH]2)cc1	Mtb FBA inh active
CC1(C)CC(NC(=O)c2ccccn2)CC(C)(C)N1O	none
CCOC(=O)N1CCC(NC(=O)c2ccc3c(c2)N(CC)CCS3)CC1	Mtb FBA inh 73.4
CC(CNC(=O)CN1C(=O)COc2ccc(S(=O)(=O)N3CCCCC3)cc21)c1ccccc1 (centres undefined)	none
Cn1cc(Cl)c(C(=O)N/N=C/c2ccc3c4c(cccc24)CC3)n1	GDH-TPI counter 35.9, Mtb FBA inh 29.6
Cc1ccn2cc(CCNC(=O)Cc3cccs3)nc2c1	none
CCN(CC)S(=O)(=O)c1ccc(-n2c(=O)c(C(C)C)c(C)n2C)cc1	none
O=C(c1ccco1)N1CCN(C(=O)c2cc3c(s2)-c2ccccc2OC3)CC1	Mtb FBA inh 112.5
COc1cc2ccc(=O)oc2cc1O	Mtb FBA inh active
O=C1c2cccc3cccc(c23)C(=O)N1CC1CCN(CC(O)COc2ccc3ccccc3c2)CC1 (centres undefined)	GDH-TPI counter 42

Compound activity as filed in PubChem.
